Only some compounds are listed: those with a hit (about 4.2% of all), similar ones and a draw of the others.
SMARCA2 activ – SMARCA2 (BRM) function activators, primary screen, cell-based, luminescence, high throughput | activation, % at 9.1 µM | MG213 cells, MMTV-luciferase reporter, dexamethasone, overnight | AID 652017, 2013 | actives 1% (n = 370,000); in the data active = activation above about 7.8%;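 also: 0% = vehicle wells and 100% = reference activator wells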
hcDAF12 agonist – H. contortus DAF-12 nuclear receptor activators, primary screen, cell-based, luminescence, HEK293, lit1-tk-luc reporter; HEK293 hcDAF-12 lit1-tk-luc reporter; 0% DMSO, 100% Δ7-dafachronic acid; activation, % at 6.8 µM; actives 1.4% (n = 370,000); AID 652067, 2013;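 active = activation above the mean of all tested compounds plus 3 SD, cut at about 5.5% in these data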;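 also: 100% = response to 3 µM Δ7-dafachronic acid high control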
hgDAF-12 ag – H. glycines DAF-12 receptor agonists, primary screen, cell-based, luminescence, HEK293, GAL4 fusion, UAS-luciferase; Nuclear hormone receptor DAF-12 (Heterodera glycines), GAL4 fusion; HEK293 GAL4-hgDAF12 UAS-luciferase reporter, agonist luminescence; normalized to butyrate control; activation, % at 6.8 µM; actives 1.8% (n = 370,000);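 active = activation above a cutoff set at the mean of all screened compounds plus 3 SD, cut at about 10% in these data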;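 also: 0% = DMSO wells and 100% = sodium butyrate wells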
DAX1 inh – DAX1 (NR0B1) inhibitors on StAR promoter, primary screen, cell-based, luminescence, SF-1 (NR5A1), full-length DAX-1. HEK293T StAR-luciferase reporter, SF-1/DAX-1 repression relief. inhibition, % at 6.8 µM. actives 1.1% (n = 370,000). AID 652010, 2013;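 active = inhibition above the mean over all tested compounds plus 3 SD, cut at about 3.6% in these data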;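 also: 0% = DAX-1 cells with DMSO and 100% = cells lacking DAX-1 with DMSO; higher inhibition means more luminescence from relief of DAX-1 repression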
ssDAF-12 act – S. stercoralis DAF-12 nuclear receptor activators, primary screen, cell-based, luminescence, HEK293, GRIP1 co-expression, lit1-tk-luc | activation, % at 6.8 µM | Nuclear hormone receptor DAF-12 (Strongyloides stercoralis) | actives 1% (n = 370,000) | HEK293 ssDAF-12/GRIP1 lit1-tk-luc reporter; % of 3 µM dafachronic acid response;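 active = activation above the mean over all tested compounds plus 3 SD, cut at about 0.9% in these data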;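 also: 0% = DMSO-only wells and 100% = 3 µM delta7-dafachronic acid wells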
LXRb hcDAF ctr – LXR agonists, Gal4 luciferase reporter, confirmation, counter-screen for hcDAF-12 agonist project, cell-based, luminescence, HEK293, H. contortus campaign; AID 743027, 2013; activation, % at 6.8 µM; shares compounds with hcDAF12 agonist; 3,400 tested, under 10 active; HEK293 Gal4-LXR tk-luc reporter, 24 h; normalized: DMSO 0%, positive control 100%;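 active = mean percent activation of the reporter above a cutoff set as the average over tested compounds plus their standard deviation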
Target sequence (P55055 whole entry, looked up, the tested form may be a part): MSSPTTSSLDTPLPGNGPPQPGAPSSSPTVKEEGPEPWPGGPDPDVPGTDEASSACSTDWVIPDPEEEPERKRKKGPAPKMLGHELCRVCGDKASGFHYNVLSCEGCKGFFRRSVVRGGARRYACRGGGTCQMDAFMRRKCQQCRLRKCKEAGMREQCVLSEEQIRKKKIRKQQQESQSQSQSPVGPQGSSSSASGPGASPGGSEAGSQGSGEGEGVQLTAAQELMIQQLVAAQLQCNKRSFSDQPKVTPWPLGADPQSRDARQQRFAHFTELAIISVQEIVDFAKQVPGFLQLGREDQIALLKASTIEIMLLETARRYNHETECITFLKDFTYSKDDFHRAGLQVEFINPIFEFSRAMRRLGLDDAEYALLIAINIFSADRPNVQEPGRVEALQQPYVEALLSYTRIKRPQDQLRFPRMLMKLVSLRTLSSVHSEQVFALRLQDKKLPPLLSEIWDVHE
hcDAF12 ag – H. contortus DAF-12 receptor agonists, confirmation, cell-based, luminescence, HEK293, lit1-tk-luc, triplicate. shares compounds with hcDAF12 agonist. HEK293 hcDAF-12 lit1-tk-luc reporter; % of Δ7-dafachronic acid response. activation, % at 6.8 µM. actives 61% (n = 3,400). AID 743032, 2013;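 active = mean activation across triplicate tests above the threshold derived from the earlier primary screen, cut at about 5.5% in these data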;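 also: 0% = DMSO only wells and 100% = 3 µM Δ7-dafachronic acid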
The depositor's hits bear a star; x = no result shown.

SMILES | SMARCA2 activ | hcDAF12 agonist | hgDAF-12 ag | DAX1 inh | ssDAF-12 act | LXRb hcDAF ctr | hcDAF12 ag
COc1ccc(Nc2nccc3c2ncn3C)cc1 | 4 | 6.6* | 11* | 3 | 0 | 1 | 5
COc1cc(CNCc2ccccn2)ccc1OCc1ccc(Cl)cc1Cl | -2 | -1 | -2 | -1 | -1 | x | x
COc1ccc(OC)c(S(=O)(=O)N2CCCCC2C(=O)N2CCN(Cc3ccc(F)cc3)CC2)c1 (stereo unspecified) | -2 | -3 | 0 | -3 | -2 | x | x
COC(=O)CN1C(c2cccc(Cl)c2)=Nc2ccc(Cl)cc2C1c1ccccc1 (stereo unspecified) | -4 | 10* | 1 | 0 | -1 | 0 | 2
C#CCNC(=O)C[C@H]1C[C@@]2(C(=O)OC)C(=C[C@H](COCc3ccccc3)O[C@@H]2C)N(Cc2ccco2)C1=O | 1 | 1 | 3 | -1 | -1 | x | x
CN1N=C(C(=O)N2CCc3c([nH]c4ccccc34)C2c2ccccc2Cl)CCC1=O (stereo unspecified) | 5 | 7.8* | 12* | 2 | 1.7* | 0 | 6.9*
COC(=O)c1ccc(CN2CC3CC(c4ccccc4)N4CCCC34C2=O)cc1 (stereo unspecified) | -2 | 1 | -1 | 0 | -1 | x | x
Cc1nccn1CC(=O)N/N=C/c1c[nH]c2ccccc12 | -2 | 8.3* | 3 | 0 | -1 | 0 | -1
COC(=O)[C@@]12C[C@@H](CC(=O)N3CCOCC3)C(=O)N(CCc3ccc(OC)c(OC)c3)C1=CCC(C)(C)C2 | -1 | -2 | -3 | -1 | -1 | x | x
COCCn1c(SCC(=O)Nc2ccc(NC(C)=O)cc2)nc2ccccc2c1=O | 0 | 2 | 2 | -1 | -1 | x | x
O=C(O)c1ccc(N/N=C/c2cccc3cccnc23)cc1 | 1 | 8.1* | 13* | 3 | 2.0* | 1 | 7.9*
Cc1ccccc1-c1ccc2c(c1)[C@@H]1C[C@H]3[C@@H](CN1CC2)[C@H](C)ON3C | -5 | -2 | 1 | 0 | -1 | x | x
COC(=O)[C@]12C[C@H](CC(=O)N3CCN(C(=O)C4CC4)CC3)C(=O)N(Cc3ccc(Cl)cc3Cl)C1=C[C@H](COCc1ccccc1)O[C@@H]2C | -3 | -3 | 0 | -1 | -1 | x | x
Cc1ccc(NC2=C(Cl)C(=O)c3ccccc3C2=O)cc1 | 0 | 7.4* | 9 | 2 | 1.3* | 0 | 5.9*
Cc1cccc(-c2cccc3c4c([nH]c23)[C@@H]2C[C@H](N(C)C(=S)NCCc3ccccc3)[C@H]([C@H](C)O)CN2CC4)c1 | -2 | -1 | 5 | 0 | -2 | x | x
N#C/C(=C\c1c[nH]c2ccccc12)C(N)=O | 3 | 2 | 2 | 1 | -1 | x | x
O=C(NCCc1c[nH]c2ccccc12)OCc1cn(-c2ccccc2Cl)nn1 | -2 | -2 | -4 | -1 | 0 | x | x
O=C(COC(=O)c1cc([N+](=O)[O-])ccc1Cl)NC1CCCC1 | 0 | 10* | 1 | 0 | 0 | 0 | 0
Cc1ccc(NC2=Nc3ccccc3CS2)cc1 | 5 | 15* | 19* | 3 | 1.6* | 2 | 14*
O=C(CNC(=O)c1ccccc1F)OCc1csc(-c2ccccc2)n1 | 1 | 0 | 3 | 2 | -1 | x | x
Cc1ccc(-c2ccc(/C=N/NC(N)=S)o2)cc1 | 6 | 10* | 7 | 0 | 1.7* | 0 | 7.5*
Cn1cccc1/C=C1\CCc2ccccc2C1=O | -1 | 10* | 10 | 3 | 0 | 1 | 11*
Cc1cccn2cc(-c3ccc(F)cc3)nc12 | 6 | 12* | 11* | 3.9* | 1.8* | 2 | 9.7*
O=C(NCc1cccnc1)c1cc2nc(-c3cccs3)cc(C(F)(F)Cl)n2n1 | 1 | -3 | -2 | -1 | -2 | x | x
CCN(CC)c1ccc(/C=N/N(c2ccccc2)c2ccccc2)c(O)c1 | -3 | 12* | 6 | 0 | 1.1* | 0 | 5
SMILES | SMARCA2 activ | hcDAF12 agonist | hgDAF-12 ag | DAX1 inh | ssDAF-12 act | LXRb hcDAF ctr | hcDAF12 ag
O=C(O)c1ccc2c(=O)n3c(nc2c1)/C(=C/c1ccc(C(F)(F)F)cc1)CC3 | -3 | 7.0* | 1 | 0 | -1 | 0 | 1
O=C(CSCc1ccc(Br)cc1)N=Nc1c(O)[nH]c2ccccc12 | 0 | 1 | 0 | 0 | -1 | x | x
COc1ccc2c3c([nH]c2c1)C1CC2C(CC(O)C(OC)C2C(=O)O)CN1CC3 (stereo unspecified) | 0 | 7.0* | 3 | 0 | -1 | 0 | -1
N#CCCCc1cn(-c2ccc(-c3noc4c3C(=O)N(CC(=O)N3CCOCC3)CC4)cc2)nn1 | -3 | 0 | 0 | 1 | -1 | x | x
Cn1c(O)c(N=Nc2nc(-c3ccccc3)cs2)c2ccccc21 | -1 | 12* | 2 | 0 | 0 | 0 | 7.4*
CCCCOCCCNC(=O)C[C@H]1C[C@@]2(C(=O)OC)C(=C[C@H](COCc3ccccc3)O[C@@H]2C)N(Cc2ccco2)C1=O | 1 | 1 | 5 | -2 | -1 | x | x
CC(/C=C/c1ccco1)=N\NC(=O)c1cccc(Cl)c1 | 5 | 3 | 6 | 1 | 0 | x | x
COc1ccc(N2C(=O)[C@@H]3[C@H](C2=O)[C@H]2C=CC=NN2[C@@H]3C(=O)Nc2ccc(Cl)cc2)cc1 | -5 | 6.5* | -1 | 0 | 0 | 0 | 1
CN(C)Cc1c(C(=O)Nc2ccccc2)[nH]c2ccccc12 | 6 | 7.1* | 9 | 2 | 1 | 0 | 1
CC(C)(C)NC(=O)C(c1cc2ccccc2o1)n1c(=O)c(-c2cc3ccccc3[nH]2)nc2ccccc21 (stereo unspecified) | -4 | 5 | 4 | 0 | 0 | x | x
Cc1cc2ncc(-c3cccs3)nc2cc1C | 6 | 15* | 18* | 3 | 2.1* | 3 | 18*
C/C(Cn1cnc([N+](=O)[O-])n1)=N\NC(=O)c1ccc(F)cc1 | -2 | -1 | 4 | 1 | -1 | x | x
O=C1NC(Cc2ccccc2)c2nc3ccc(F)cc3c(=O)n2-c2cc(Cl)ccc21 (stereo unspecified) | -2 | 0 | -4 | 0 | 0 | x | x
O=C(O)C1C2CCC(O2)C1C(=O)Nc1ccc(F)cc1 (stereo unspecified) | -2 | 1 | 0 | 0 | -1 | x | x
CCOc1cc2c3c(c1)C1(C(=O)N3C(C)(C)CC2C)C(C#N)=C(N)N2C(=C1C#N)Nc1ccccc12 (stereo unspecified) | -3 | 7.2* | 1 | 0 | -1 | 0 | -1
CC(OC(=O)c1ccc2c(c1)C(=O)N(Cc1ccncc1)C2=O)C(=O)Nc1cccc(Cl)c1Cl (stereo unspecified) | -3 | 3 | -1 | 0 | -1 | x | x
COc1cc(NC(=O)c2cccs2)cc(OC)c1 | 0 | 3 | 5 | -1 | 0 | x | x

Assay outcomes from PubChem.
